This is an account of results in PubChem BioAssay AID1259313 (Sanford-Burnham Center for Chemical Genomics, 2017).

Hit rate of the full screen: of about 340,000 compounds, about 8,500 (2.5%) were called active. The full list was thinned out, with actives kept by preference. A number with no mark means an inactive call.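 How the source made its calls: active means melting temperature shift of at least 10% of the positive control shift, at one fixed dose; inactive means the rest.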

This experiment relates to Glutamate receptor ionotropic, NMDA 3A (GRIN3A) ligand-binding domain. Put plainly: NR3A LBD thermal stabilization by compounds – biophysical, differential scanning fluorimetry, uHTS, primary screen (AID 1259313). The note with it: at 25 µM, active compounds read high, 0% = protein alone, 100% = glycine-bound protein.
Consider `Cc1ccc(C(=O)NNC(=O)c2ccncc2)cc1S(=O)(=O)N1CCCCC1`, for which the Tm shift relative to glycine control is -0.93%. In the case of `COc1ccc(S(=O)(=O)Nc2ccccc2C(=O)N2CCCC2)cc1C` it was 2.36%; in that of `CCN(c1ccccc1)S(=O)(=O)c1ccc(OCC(=O)N2CCCC2)cc1`, -0.92%.

Consider `CCCC(=O)N(CCN1CCOCC1)c1nc2ccc(OCC)cc2s1`, for which the Tm shift relative to glycine control is -6.33%. In the case of `Cc1cccc(OCc2ccc(C(=O)Nc3ccc(F)cc3)cc2)c1` it was 13.3% (active); in that of `O=C(CN1CCc2ccccc21)NC(c1ccccc1)c1ccccc1`, -10.2%. In the case of `Brc1ccc(-c2nnc(-c3ccccc3)o2)o1`, the Tm shift relative to glycine control was -0.09%.

`COc1cc(/C=C/C(=O)OCC(=O)NCCCc2ccccc2)ccc1O`: the Tm shift relative to glycine control is -3.57%.

As for `COc1ccc(NS(=O)(=O)c2ccc(NC(=S)NC(=O)/C=C/c3ccc(C)cc3)cc2)nn1`, the Tm shift relative to glycine control was -7.2%.

Turning to `CC1(C)CC(CNCCC(c2ccc(F)cc2)c2ccco2)CCO1` (centres undefined), the Tm shift relative to glycine control was 0.16%. With `CCOC(=O)Cc1ncccc1C(=O)Nc1ccc(OC)cc1`, the Tm shift relative to glycine control is -0.6%. Take `Cc1cccc(N2C(=O)c3ccc(C(=O)Nc4cccc(C(=O)O)c4)cc3C2=O)c1`: the Tm shift relative to glycine control is 11.6% (active). With `O=C(CCC(=O)N/N=C/c1ccc(Br)o1)N/N=C/c1ccc(Br)o1`, the Tm shift relative to glycine control is -0.2%. Take `Cc1cccc(C(=O)N2CCN(S(=O)(=O)N3CCCCC3)CC2)c1`: the Tm shift relative to glycine control is 11.1% (active). With `CC(C)(C)C(=O)Nc1ccc(C(=O)N/N=C/c2ccccc2OC(=O)c2ccc(Cl)cc2Cl)cc1` the figure was 2.16%; with `CC1CCCCC1NC(=O)Cn1cnc2c1c(=O)n(C)c(=O)n2C` (centres undefined), -0.41%.

Take `O=C(c1cnn(-c2ccc(Cl)cc2)c1)c1ccccc1O`: the Tm shift relative to glycine control was -2.84%. On to `O=C(CCC(=O)N1CCN(S(=O)(=O)c2ccc(Cl)cc2)CC1)NCc1cccc(C(F)(F)F)c1`, for which the Tm shift relative to glycine control was -1.09%. On to `COc1cc(NC(=O)COc2ccccc2Cl)ccc1NC(=O)C(C)C`, for which the Tm shift relative to glycine control is -1.36%. With `COCc1nnc(NC(=O)c2ccc3c(c2)OCO3)s1` the figure was -0.5%; with `NS(=O)(=O)c1ccc2nc(NC(=O)C3=COCCO3)sc2c1`, -8.75%. With `O=C(CSc1nc2ccccc2c(=O)[nH]1)Nc1nc(-c2ccc(Br)cc2)cs1` the figure was 36.1% (active). For `Cc1ccc(CNC(=O)[C@@H](NC(=O)Cc2ccccc2)C(C)C)cc1`, the Tm shift relative to glycine control is -6.13%. On to `O=C(COC(=O)c1ccc(O)cc1O)NC(=O)c1ccccc1`, for which the Tm shift relative to glycine control was -11.9%.

For the compound `CCOC(=O)c1c(Cc2ccc(Cl)cc2)c[nH]c1C`, the Tm shift relative to glycine control was -13.2%. For the compound `COc1ccc(C(c2nnnn2Cc2cccs2)N2CCN(c3ccccc3)CC2)cc1OC` (centres undefined), the Tm shift relative to glycine control is 0%. As for `COc1ccc(NC(=O)Nc2cccc3cccnc23)cc1`, the Tm shift relative to glycine control was 12.4% (active). In the case of `Cc1c(CCC(=O)O)c(=O)oc2c(C)c(OCc3ccccc3Cl)ccc12` it was 0.1%; in that of `COc1ccc(N2C(=O)C3C(C2=O)C(C(=O)c2ccccc2)N2CCCC32)cc1` (centres undefined), -1.47%; in that of `O=C(NC(=S)Nc1cccc2c(O)cccc12)c1cccc(Br)c1`, 23.1% (active). Regarding `COc1ccc(Cc2nnc(N/N=C/c3ccccc3O)[nH]c2=O)cc1OC`, the Tm shift relative to glycine control is -2.87%. With `CCCn1c(=N)n(CC(=O)c2ccc(Cl)c(Cl)c2)c2ccccc21` the figure was -6.05%; with `C=CCC1(CC=C)CCCN1C(=O)c1cc(COc2ccc(-n3cncn3)cc2)on1`, 1.48%.

On to `CC1CN(c2cc(=O)n(-c3cccc(Br)c3)c(=O)[nH]2)CC(C)O1` (centres undefined), for which the Tm shift relative to glycine control is 0.6%. Take `FC(F)(F)c1cccc(NC(=S)Nc2cccc(Cl)c2)c1`: the Tm shift relative to glycine control is 15.7% (active).

For the compound `COC(C(=O)Nc1ccc(C(C)=O)cc1)c1ccccc1` (centres undefined), the Tm shift relative to glycine control was -4.28%.

Regarding `CCOc1cc(/C=C(\C#N)c2nc(-c3cccs3)c(NC(C)=O)s2)ccc1O`, the Tm shift relative to glycine control was 10.9% (active).

As to `COc1cc(OC)cc(-c2cc3ccc(F)cc3cn2)c1`, the Tm shift relative to glycine control was 1.79%. In the case of `Cc1cc(F)ccc1NC(=S)NCCc1ccccc1` it was -1.3%. `O=C1CSC(c2cccc(F)c2)N1c1ccc(O)cc1` (centres undefined): the Tm shift relative to glycine control was -2.36%. With `Cc1ccc2nc(/C(C#N)=C\c3ccc(OC(=O)c4cccs4)cc3)[nH]c2c1` the figure was -1.46%; with `CC(=O)NCC(O)c1ccc([N+](=O)[O-])cc1` (centres undefined), 12.1% (active). In the case of `CCn1nc(C)c(/C=N/NC(=O)Cc2ccc(Cl)cc2)c1C` it was 1.94%. Take `CCn1c(CSc2nc(C)cc(C)n2)nnc1SCC(N)=O`: the Tm shift relative to glycine control was 1.48%. `Cc1nn(C)c(Cl)c1CN1CCC(Oc2ccc(C(=O)N3CCCC3)cc2)CC1`: the Tm shift relative to glycine control was 12.6% (active).

Turning to `C=CCn1c(=NC(=O)c2ccc(S(=O)(=O)N3CCCC3)cc2)sc2cc(NC(C)=O)ccc21`, the Tm shift relative to glycine control was 18.6% (active). On to `C/C(Cc1ccccc1)=N\NC(=O)CNC(=O)c1ccccc1Cl`, for which the Tm shift relative to glycine control was 0%. In the case of `C[C@@H](Nc1nc(-c2ccccc2)nc2c1oc1ccccc12)C(=O)O`, the Tm shift relative to glycine control is 5.42%. Take `CCOC(=O)CNC(=O)CSc1nnc(COc2ccc(Cl)cc2)n1CC`: the Tm shift relative to glycine control is -0.34%. As for `Cc1c(C=O)c2ccccc2n1CCOc1ccccc1`, the Tm shift relative to glycine control was -1.12%. On to `Cc1ccccc1NC(=O)C(C)c1ccc(-c2ccccc2)c(F)c1` (centres undefined), for which the Tm shift relative to glycine control was -4.35%. For `CN(CCC#N)c1ncnc2scc(-c3ccccc3)c12`, the Tm shift relative to glycine control was 10.9% (active). With `COc1cccc(OC)c1C(=O)OCC(=O)/C(C#N)=C(\C)N`, the Tm shift relative to glycine control was -2%.

For `C#CCO[C@@H]1C[C@H](n2cnc3c(=O)[nH]c(NC(=O)C(C)C)nc32)O[C@@H]1CO`, the Tm shift relative to glycine control was 0%. For the compound `COc1ccc(CNC(=O)COc2ccccc2C(=O)c2cnn(-c3ccccc3)c2)cc1OC`, the Tm shift relative to glycine control was 0.33%.

Take `Cc1ccc(C(=O)N2CCN(S(=O)(=O)N3CCOCC3)CC2)cc1`: the Tm shift relative to glycine control is -1.26%. For the compound `CC(C)C(=O)Nc1cccc(NC(=O)c2ccc([N+](=O)[O-])cc2Cl)c1`, the Tm shift relative to glycine control was -1.57%.

Turning to `COc1cccc(NC(=O)C(Sc2nc3ccccc3c(=O)n2CC(C)C)c2ccccc2)c1` (centres undefined), the Tm shift relative to glycine control was 5.55%.

`CSc1ccc(Cl)c(C(=O)OCC(=O)N2CC(C)OC(C)C2)c1` (centres undefined): the Tm shift relative to glycine control is 1.12%. Take `COC(=O)C1(C)NC(c2ccc(C)cc2)C2C(=O)N(c3ccc(F)cc3)C(=O)C21` (centres undefined): the Tm shift relative to glycine control is 2.13%.

With `COc1ccc(NC(=O)NC2CC3CCCC(C2)N3Cc2ccccc2)cc1` (centres undefined), the Tm shift relative to glycine control was 0%.

On to `O=C(CSc1nnc(-c2ccncc2)o1)Nc1cccc(Cl)c1`, for which the Tm shift relative to glycine control is -2.14%. `Fc1c(F)c(C(F)(F)F)c(F)c(F)c1N1CCN(c2ccc3nnc(C(F)(F)F)n3n2)CC1`: the Tm shift relative to glycine control is 33.4% (active). For the compound `COc1ccc(S(=O)(=O)Nc2ccc3cn[nH]c3c2)cc1[N+](=O)[O-]`, the Tm shift relative to glycine control was -8.84%. With `CCOC(=O)N1CCN(C(=O)c2cn(C)c3ccc(S(=O)(=O)N(CC)CC)cc3c2=O)CC1`, the Tm shift relative to glycine control was 0%. As for `O=C(NCc1csc(-c2cccs2)n1)C1CC1`, the Tm shift relative to glycine control was 0.25%. With `Cc1nn(-c2ccccc2)c(C)c1/C=C/C(=O)OC(C)C(N)=O` (centres undefined) the figure was -7.09%; with `CCSc1nnc(SCC(=O)NNC(=O)c2ccccc2F)s1`, 0.44%. In the case of `O=C(Nc1ccccc1)c1ccc(NC(=O)c2cccs2)cc1` it was 27% (active). With `Cc1ccc2[nH]cc(CCNC(=O)C3CCCCC3)c2c1` the figure was 1.08%; with `Cc1ccc(NC(=O)CCN2C(=O)c3ccccc3C2=O)cc1C`, -0.19%; with `CCOc1ccc(S(=O)(=O)N/N=C(\C)c2ccc(Cl)c(Cl)c2Cl)cc1`, 16.2% (active). For `Cc1cccc(C)c1OCC(=O)NC(Cc1c[nH]c2ccccc12)C(=O)O` (centres undefined), the Tm shift relative to glycine control is 0.33%. As to `Cc1nc2ccccc2n1CC(=O)N/N=C/c1cccs1`, the Tm shift relative to glycine control was -4.96%. For the compound `CC[C@@H](C)[C@H](NC(=O)CCc1c(C)c2cc3c4c(oc3c(C)c2oc1=O)CCCC4)C(=O)O`, the Tm shift relative to glycine control is 1.33%. In the case of `CC1=C(C(=O)Nc2ccccc2)C(c2cccs2)C(C#N)=C(SCC#N)N1` (centres undefined) it was -11.3%; in that of `COc1ccc(CN2CCNC(=O)C2CC(=O)N(C)Cc2ccccn2)cc1OC` (centres undefined), 2.19%. In the case of `Cc1ccc(NC(=O)COc2ccc(-n3ccnc3)cc2)cc1Cl` it was -10.8%; in that of `Nc1nonc1-n1nnc(C(=O)N/N=C/c2cc(Br)ccc2O)c1CSC1=NCCS1`, 11.5% (active).
